This is an account of results in PubChem BioAssay (EPA / NIEHS).

Assay [1] concerns the target Paired box protein Pax-6 (Homo sapiens) (UniProt P26367). The experiment in a line: ATG_Pax6_CIS: Attagene CIS-FACTORIAL HepG2 Assay for human Paired Box 6 (PAX6) (AID 2282956). The settings on record: HepG2 CIS-FACTORIAL PAX6 reporter transcription, RNA readout; actives raise or lower the signal. Put shortly: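 DMSO-referenced bidirectional fits of reporter mRNA fluorescence; HepG2 with transient cis-promoter MRTUs, 24 h post-dose, RT-PCR plus capillary electrophoresis detection.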

Assay [2] can be described thus: ATG_PXRE_CIS: Attagene CIS-FACTORIAL HepG2 Assay for human Pregnane X Receptor Element (PXRE) (AID 2282957). The settings on record: HepG2 Attagene CIS-FACTORIAL PXRE reporter, mRNA; actives raise or lower the signal. Put shortly: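 Fluorescent capillary electrophoresis of amplified reporter cDNA gave the signal, collected 24 h after dosing HepG2 cells that held transfected cis-element reporter constructs.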

A short description of assay [3]: ATG_PPRE_CIS: Attagene CIS-FACTORIAL HepG2 Assay for human Peroxisome Proliferator-activated Response Element (PPRE) (AID 2282958). The settings on record: HepG2 PPRE cis-element reporter, Attagene transcription factor profiling; actives raise or lower the signal. A digest of the protocol:
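After human HepG2 hepatoma cells were transiently transfected with cis-promoter reporter constructs, they were exposed to test chemicals for 24 hours. Reporter RNA was then reverse-transcribed, PCR-amplified, FAM-labeled, HpaI-digested and quantified by capillary electrophoresis.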

The nature of assay [4]: ATG_RORE_CIS: Attagene CIS-FACTORIAL HepG2 Assay for human RAR-related Orphan Receptor Element (RORE) (AID 2282959). Particulars: HepG2 Attagene cis-factorial RORE reporter, mRNA; actives raise or lower the signal. A digest of the protocol: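 Measured here: transcript induction of a cis-regulated reporter in HepG2 cells transiently transfected via FuGene 6. After 24 h, RNA was processed by RT-PCR and fluorescent capillary electrophoresis; DMSO defined baseline activity.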

Assay [5] can be described thus: ATG_Sox_CIS: Attagene CIS-FACTORIAL HepG2 Assay for human SRY-box transcription factor (SOX) (AID 2282960). The settings on record: HepG2 Attagene cis-factorial SOX reporter, mRNA; actives raise or lower the signal. A digest of the protocol: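 Using transiently transfected HepG2 cells, reporter transcription driven by cis elements was assessed 24 h after dosing. Signal was fluorescence of capillary-separated RT-PCR products, with DMSO defining baseline activity.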

Assay [6] addresses Transcription factor Sp1 (Homo sapiens) (UniProt P08047). As to the kind of experiment: ATG_Sp1_CIS: Attagene CIS-FACTORIAL HepG2 Assay for human Specificity Protein 1 (Sp1) (AID 2282961). Particulars: HepG2 Sp1 cis-reporter transcription, actives raise or lower the signal. A digest of the protocol:
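After transient transfection of HepG2 cells with cis-promoter reporter units and 24 h chemical treatment, reporter transcripts were quantified by RT-PCR and capillary electrophoresis fluorescence. Gain- and loss-of-signal fitted against DMSO.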

The nature of assay [7]: ATG_SREBP_CIS: Attagene CIS-FACTORIAL HepG2 Assay for human Sterol Regulatory Element Binding (SREBP) (AID 2282962). The settings on record: HepG2 Attagene cis-factorial SREBP reporter, mRNA; actives raise or lower the signal. Put shortly:
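In this cis-format assay, HepG2 liver cells express reporters controlled by promoter elements responsive to native transcription factors. Exposure lasts 24 h; reporter mRNA fluorescence from capillary electrophoresis gives the signal, fitted bidirectionally against DMSO.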

A short description of assay [8]: ATG_TCF_b_cat_CIS: Attagene CIS-FACTORIAL HepG2 Assay for human T-Cell-Factor with beta-catenin (TCF/b-cat) (AID 2282965). Particulars: HepG2 TCF/beta-catenin cis-reporter transcription, actives raise or lower the signal. Put shortly: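 In this cis-format system, transfected HepG2 cells report endogenous transcription factor activity. Readout after 24 h exposure is reporter transcript abundance from RT-PCR and capillary electrophoresis, analysed for gain or loss of signal versus DMSO.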

The nature of assay [9]: ATG_TAL_CIS: Attagene CIS-FACTORIAL HepG2 Assay for human TAL Basal Promoter (AID 2282966).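 Note: background control endpoint measuring basal TAL promoter reporter mRNA not a specific factor.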 Particulars: HepG2 Attagene cis-factorial TAL promoter reporter; actives raise or lower the signal. A digest of the protocol: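 Transiently transfected HepG2 (cis-regulated reporter units), 24 h treatment, mRNA read by fluorescent CE after RT-PCR; bidirectional fit, DMSO baseline.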

The nature of assay [10]: ATG_TGFb_CIS: Attagene CIS-FACTORIAL HepG2 Assay for human Transforming Growth Factor (TGF) (AID 2282967). The settings on record: HepG2 Attagene CIS TGFb reporter, mRNA transcription; actives raise or lower the signal. Put shortly:
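Endogenous TGFB1-linked transcription factor activity read as reporter mRNA via RT-PCR and capillary electrophoresis, 24 h after dosing transiently transfected HepG2 cells. Gain or loss of signal fitted relative to DMSO.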

Assay [11] in a line: ATG_VDRE_CIS: Attagene CIS-FACTORIAL HepG2 Assay for human Vitamin D Receptor Element (VDRE) (AID 2282968). Particulars: HepG2 VDRE cis-reporter transcription, actives raise or lower the signal. Put shortly: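 Transfected HepG2 reporter cells, chemical treatment 24 h. RNA isolated, cDNA amplified with reporter-specific primers, products analysed by capillary electrophoresis. Endpoint fitted in both directions versus DMSO.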

Assay [12] concerns the target Nuclear receptor subfamily 1 group I member 3 (Homo sapiens) (UniProt Q14994). The experiment in a line: ATG_CAR_TRANS: Attagene TRANS-FACTORIAL HepG2 Assay for human Constitutive Androstane Receptor (CAR) (AID 2282969; active = hit-call score of the fitted dose curve at least 0.9, where 1 is the maximum;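 note: activators raise reporter mRNA above DMSO so AC50 marks induction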). Particulars: HepG2 Attagene TRANS-FACTORIAL CAR reporter. Put shortly:
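Steps: transient transfection of HepG2 with multiple GAL4-UAS reporter units; 24 h compound incubation; RNA isolation, RT-PCR, 6-FAM primer extension, HpaI digest; capillary electrophoresis. Gain-of-signal relative to DMSO negative control.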

In assay [13] the target is X-box-binding protein 1 (Homo sapiens) (UniProt P17861). The experiment in a line: ATG_Xbp1_CIS: Attagene CIS-FACTORIAL HepG2 Assay for human X-box Binding Protein 1 (XBP1) (AID 2282972). The settings on record: HepG2 XBP1 cis-element reporter, Attagene multiplex; actives raise or lower the signal. A digest of the protocol: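 Changes in reporter transcript abundance, read by RT-PCR and capillary electrophoresis, reflect endogenous transcription factor activity. Transfected HepG2 cells received compound for 24 hours; DMSO defined baseline for bidirectional analysis.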

Assay [14] in a line: ATG_M_19_TRANS: Attagene TRANS-FACTORIAL HepG2 Assay for M19 Transcription Factor (Internal Marker) (AID 2282974; active = hit-call score of the fitted dose curve at least 0.9, where 1 is the maximum). The settings on record: HepG2 Attagene TRANS-FACTORIAL M19 internal marker reporter. Put shortly: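 Gain-of-signal in reporter mRNA, relative to DMSO, was scored from capillary electrophoresis fluorescence. HepG2 cells carried transiently transfected multiple reporter transcription units and were incubated with test chemicals for 24 h.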

Assay [15] has as its target Signal transducer and activator of transcription 3 (Homo sapiens) (UniProt P40763). As to the kind of experiment: ATG_STAT3_CIS: Attagene CIS-FACTORIAL HepG2 Assay for human Signal Transducer and Activator of Transcription 3 (STAT3) (AID 2282963). Particulars: HepG2, Attagene cis-factorial STAT3 reporter transcription; actives raise or lower the signal. A digest of the protocol:
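Uses human liver HepG2 transiently carrying cis-regulated reporter transcription units. Following 24 h dosing, reporter mRNA induction was detected by RT-PCR and capillary electrophoresis, analysed bidirectionally versus DMSO.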

A short description of assay [16]: ATG_TA_CIS: Attagene CIS-FACTORIAL HepG2 Assay for human TA Basal Promoter (AID 2282964). The settings on record: HepG2 Attagene CIS-factorial TA basal promoter reporter; actives raise or lower the signal. Put shortly: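 Background-control readout: TA basal promoter reporter mRNA, fitted in both directions relative to DMSO. Measured by RT-PCR and capillary electrophoresis 24 hours after treating HepG2 human liver cells transiently carrying multiplexed cis-regulated reporter constructs.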

Assay [17] has as its target Estrogen receptor (Homo sapiens) (UniProt P03372). As to the kind of experiment: ATG_ERa_TRANS: Attagene TRANS-FACTORIAL HepG2 Assay for human Estrogen Receptor alpha (ERa) (AID 2282970; active = hit-call score of the fitted dose curve at least 0.9, where 1 is the maximum). Particulars: HepG2 Attagene TRANS ERa GAL4 reporter, mRNA. A digest of the protocol:
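One of 30 multiplexed endpoints from a HepG2 TRANS system, this one reports ERa-Gal4-driven reporter mRNA. Transcripts were quantified 24 hours post-dosing by fluorescent RT-PCR and capillary electrophoresis, with activity scored as induction over DMSO.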

In assay [18] the target is Steroid hormone receptor ERR1 (Homo sapiens) (UniProt P11474). The experiment in a line: ATG_ERRa_TRANS: Attagene TRANS-FACTORIAL HepG2 Assay for human Estrogen-Related Receptor alpha (ERRa) (AID 2282971; active = hit-call score of the fitted dose curve at least 0.9, where 1 is the maximum). Particulars: HepG2 Attagene TRANS reporter, ERRa transactivation. Put shortly:
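HepG2 cells transiently transfected with multiplexed GAL4-UAS reporter units reading chimeric ERRa-Gal4 activity; 24 h compound exposure. Reporter mRNA measured by RT-PCR, 6-FAM labelling, HpaI digest and capillary electrophoresis; gain of signal fitted versus DMSO baseline.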

Results filed as inconclusive are left out. Active and inactive are the calls of the source. Rule for the calls, unless noted: active = hit-call score of the fitted dose curve at least 0.9, where 1 is the maximum; inactive = score below 0.9.

Chain of Paired box protein Pax-6 (Homo sapiens) (P26367 whole entry, looked up): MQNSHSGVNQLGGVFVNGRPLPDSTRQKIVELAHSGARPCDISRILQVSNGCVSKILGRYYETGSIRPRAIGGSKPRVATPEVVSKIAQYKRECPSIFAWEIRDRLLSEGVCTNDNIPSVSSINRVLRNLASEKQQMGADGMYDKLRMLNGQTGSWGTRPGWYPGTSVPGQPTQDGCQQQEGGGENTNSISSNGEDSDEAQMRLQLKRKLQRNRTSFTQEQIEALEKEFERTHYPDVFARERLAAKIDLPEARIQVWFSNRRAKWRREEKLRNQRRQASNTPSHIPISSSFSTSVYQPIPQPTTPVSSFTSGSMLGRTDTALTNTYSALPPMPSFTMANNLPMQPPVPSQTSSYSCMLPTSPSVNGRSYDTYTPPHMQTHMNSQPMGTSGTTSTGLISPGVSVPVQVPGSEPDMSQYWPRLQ
Chain of Transcription factor Sp1 (Homo sapiens) (P08047 whole entry, looked up): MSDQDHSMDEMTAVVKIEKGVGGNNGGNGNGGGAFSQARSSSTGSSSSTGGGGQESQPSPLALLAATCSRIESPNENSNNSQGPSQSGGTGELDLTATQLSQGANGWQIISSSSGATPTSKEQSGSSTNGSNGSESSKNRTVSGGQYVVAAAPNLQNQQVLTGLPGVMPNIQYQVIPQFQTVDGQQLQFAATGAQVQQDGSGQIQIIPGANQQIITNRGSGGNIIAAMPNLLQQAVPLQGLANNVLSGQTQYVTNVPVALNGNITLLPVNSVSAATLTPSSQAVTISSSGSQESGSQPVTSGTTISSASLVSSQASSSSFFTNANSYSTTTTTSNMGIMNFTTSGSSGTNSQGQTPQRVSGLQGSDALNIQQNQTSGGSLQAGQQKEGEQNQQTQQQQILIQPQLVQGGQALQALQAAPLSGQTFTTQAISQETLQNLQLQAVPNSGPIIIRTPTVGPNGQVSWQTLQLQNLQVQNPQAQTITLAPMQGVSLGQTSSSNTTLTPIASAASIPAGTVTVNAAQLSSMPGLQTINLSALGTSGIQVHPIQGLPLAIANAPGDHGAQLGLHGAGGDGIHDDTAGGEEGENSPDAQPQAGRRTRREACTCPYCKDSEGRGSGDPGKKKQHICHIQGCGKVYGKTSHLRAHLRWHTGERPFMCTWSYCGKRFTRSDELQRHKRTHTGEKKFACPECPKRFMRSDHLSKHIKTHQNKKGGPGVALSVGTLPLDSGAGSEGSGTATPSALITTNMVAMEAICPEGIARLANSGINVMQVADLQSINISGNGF
Chain of X-box-binding protein 1 (Homo sapiens) (P17861 whole entry, looked up): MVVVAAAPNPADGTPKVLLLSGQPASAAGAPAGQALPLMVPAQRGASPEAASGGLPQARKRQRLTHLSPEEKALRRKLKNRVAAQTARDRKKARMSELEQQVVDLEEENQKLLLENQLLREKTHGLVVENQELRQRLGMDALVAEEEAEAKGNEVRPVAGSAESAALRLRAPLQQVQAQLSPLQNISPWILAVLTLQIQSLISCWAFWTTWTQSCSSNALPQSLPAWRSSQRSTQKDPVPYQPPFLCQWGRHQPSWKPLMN
Chain of Nuclear receptor subfamily 1 group I member 3 (Homo sapiens) (Q14994 whole entry, looked up, the tested form may be a part): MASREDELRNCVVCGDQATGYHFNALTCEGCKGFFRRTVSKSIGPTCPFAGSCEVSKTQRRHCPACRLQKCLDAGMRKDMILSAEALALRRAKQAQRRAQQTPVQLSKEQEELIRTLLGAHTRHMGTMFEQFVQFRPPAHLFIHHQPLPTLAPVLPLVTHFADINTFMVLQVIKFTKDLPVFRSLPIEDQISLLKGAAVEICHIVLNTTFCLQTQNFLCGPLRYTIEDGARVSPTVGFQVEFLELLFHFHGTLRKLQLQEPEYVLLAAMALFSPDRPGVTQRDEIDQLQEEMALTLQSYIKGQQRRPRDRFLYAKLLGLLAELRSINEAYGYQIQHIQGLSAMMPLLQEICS
Chain of Estrogen receptor (Homo sapiens) (P03372 whole entry, looked up, the tested form may be a part): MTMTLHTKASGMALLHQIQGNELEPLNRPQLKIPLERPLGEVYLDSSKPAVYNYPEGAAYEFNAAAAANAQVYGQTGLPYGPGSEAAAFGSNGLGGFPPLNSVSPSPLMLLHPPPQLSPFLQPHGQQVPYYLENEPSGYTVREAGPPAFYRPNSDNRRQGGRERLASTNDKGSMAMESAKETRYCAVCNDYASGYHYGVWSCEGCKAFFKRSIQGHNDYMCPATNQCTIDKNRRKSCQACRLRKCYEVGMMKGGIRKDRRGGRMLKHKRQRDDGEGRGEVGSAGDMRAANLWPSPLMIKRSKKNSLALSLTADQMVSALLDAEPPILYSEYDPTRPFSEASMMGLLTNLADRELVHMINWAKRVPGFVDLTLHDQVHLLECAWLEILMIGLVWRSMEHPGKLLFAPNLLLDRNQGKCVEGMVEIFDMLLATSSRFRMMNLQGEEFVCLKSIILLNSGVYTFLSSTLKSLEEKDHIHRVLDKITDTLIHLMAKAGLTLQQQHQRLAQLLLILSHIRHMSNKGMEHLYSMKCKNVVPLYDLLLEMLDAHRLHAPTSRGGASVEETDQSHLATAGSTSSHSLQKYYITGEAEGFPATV
Chain of Signal transducer and activator of transcription 3 (Homo sapiens) (P40763 whole entry, looked up): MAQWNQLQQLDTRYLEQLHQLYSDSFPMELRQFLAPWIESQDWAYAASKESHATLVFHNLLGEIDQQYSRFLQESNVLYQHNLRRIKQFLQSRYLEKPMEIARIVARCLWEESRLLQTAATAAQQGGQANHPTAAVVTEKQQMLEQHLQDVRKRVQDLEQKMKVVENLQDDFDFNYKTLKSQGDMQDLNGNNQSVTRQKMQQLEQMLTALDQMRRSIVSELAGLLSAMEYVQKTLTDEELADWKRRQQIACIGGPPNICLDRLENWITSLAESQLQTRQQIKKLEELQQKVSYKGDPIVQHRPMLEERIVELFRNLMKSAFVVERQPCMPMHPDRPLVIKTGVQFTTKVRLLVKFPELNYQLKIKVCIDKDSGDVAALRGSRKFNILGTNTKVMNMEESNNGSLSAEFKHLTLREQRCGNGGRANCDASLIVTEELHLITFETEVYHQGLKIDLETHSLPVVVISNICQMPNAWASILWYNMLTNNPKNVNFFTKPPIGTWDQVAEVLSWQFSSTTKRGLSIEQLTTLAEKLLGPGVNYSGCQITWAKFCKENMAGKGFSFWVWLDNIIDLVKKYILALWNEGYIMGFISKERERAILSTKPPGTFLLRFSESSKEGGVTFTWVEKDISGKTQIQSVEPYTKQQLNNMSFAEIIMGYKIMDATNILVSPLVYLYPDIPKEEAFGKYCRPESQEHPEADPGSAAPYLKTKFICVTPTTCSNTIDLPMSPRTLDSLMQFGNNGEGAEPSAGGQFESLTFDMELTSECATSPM
Chain of Steroid hormone receptor ERR1 (Homo sapiens) (P11474 whole entry, looked up, the tested form may be a part): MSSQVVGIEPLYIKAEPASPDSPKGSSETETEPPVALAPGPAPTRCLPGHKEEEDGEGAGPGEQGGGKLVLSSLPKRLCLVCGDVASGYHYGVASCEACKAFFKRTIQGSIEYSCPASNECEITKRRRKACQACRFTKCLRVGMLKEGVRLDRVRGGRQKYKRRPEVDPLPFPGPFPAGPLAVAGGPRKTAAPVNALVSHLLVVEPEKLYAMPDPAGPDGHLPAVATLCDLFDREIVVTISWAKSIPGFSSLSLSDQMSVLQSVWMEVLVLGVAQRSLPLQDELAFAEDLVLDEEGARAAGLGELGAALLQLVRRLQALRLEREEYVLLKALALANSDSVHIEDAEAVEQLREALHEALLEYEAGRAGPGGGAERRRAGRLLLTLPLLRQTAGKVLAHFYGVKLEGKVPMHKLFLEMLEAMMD

Turning to `Cc1ccc(C(C)(C)C)cc1`, the call in [1], in [2], in [3], in [4], in assay [5] and in [6] was inactive. For the same molecule, the result in [7], in assay [8], in [9], in assay [10], in assay [11] and in assay [12] was inactive. The result in [13] and in assay [14] was inactive.

A word on the AC50: it is the midpoint of the concentration-response curve, whichever way the signal moves. With `Cc1c(C)c([N+](=O)[O-])c(C(C)(C)C)c([N+](=O)[O-])c1C`, the result in assay [1], in [3], in assay [4], in [5], in [6] and in assay [15] was inactive. Moreover, the call in assay [16], in assay [8], in [9], in assay [10], in assay [12] and in assay [17] was inactive. For the same molecule, the outcome in [18], in assay [13] and in assay [14] was inactive. Further, the AC50 in assay [2] is 1.93 µM (active).

Take `O=C1CCCN1CCO`: the molecule was called inactive in assay [1], in assay [2], in assay [3], in assay [4], in assay [5] and in [7]. For the same molecule, the outcome in [15], in assay [16], in assay [8], in assay [9], in [10] and in assay [12] was inactive. Moreover, the outcome in assay [17], in assay [13] and in assay [14] was inactive.

In the case of `O=S(=O)(O)c1ccc2cc(O)c(S(=O)(=O)O)cc2c1`, the AC50 is 151 µM (active) in [1], 66.9 µM (active) in assay [8] and 172 µM (active) in [13]. In addition, the outcome in assay [2], in assay [3], in assay [4], in assay [5], in assay [6] and in assay [7] was inactive. Besides, the molecule was classed as inactive in [16], in [9], in assay [10], in assay [11] and in assay [14].
